# Shown are actives, neighbours in structure and some others; about 20% of the full set was active somewhere.
# HCMV antiviral = human cytomegalovirus inhibition; AID 1259415; 410,000 tested, 4.5% active; activity change, negative = inhibition, % at 57.5 µM; HFF cells, HCMV-luciferase reporter, 72 h; hits give low values; in the data active = activity change below about -60%; inconclusive = no clear call, values can overlap the other calls; inactive = above about -39%; also: % is scaled to controls: 0 for no effect and ±100 for the full control effect
#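 Screen run at 2 compound doses on HFFs infected with reporter HCMV, MOI 1 PFU/cell. Luciferase activity from cell lysates at 72 h post infection gave inhibition relative to buffer-only and Salinomycin wells.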
# Pf growth 48h = P. falciparum growth inhibition at 48 hours (one generation). P. falciparum luciferase growth in erythrocytes, 48 h. Potency, µM (titrated, usually from 28.7 µM), for the others: at the top dose activity change, negative = inhibition, most hits filed as inhibitors. 310,000 tested, 5.9% active; also: potency is read from the fitted curve at half-maximal effect; % is scaled to controls: 0 for no effect and ±100 for the full control effect
#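 Firefly luciferase activity from engineered P. falciparum reports growth; inhibitors lower the luminescent signal. Cultures contained 2% hematocrit erythrocytes at 0.1% final parasitemia.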
# CHX counter = counter-screen for Shiga toxin inhibitors: cycloheximide protein synthesis inhibition. AID 2314. 300,000 tested, 12% active. max response, %. cell reporter, cycloheximide protein synthesis inhibition counterscreen; in the data active = max response mostly above about 13%, no sharp cut-off; inactive = mostly below about 14%; also: read at 38.3 µM for the half of the compounds with a filed dose; 0% is about no effect
# Shiga toxin inh = blocks Shiga toxin action in Vero cells. Vero cells, Shiga toxin protein synthesis inhibition reporter. inhibition, % at 38.7 µM. 290,000 tested, 9.2% active; in the data active = inhibition mostly above about 28%, no sharp cut-off; inactive = mostly below about 43%; also: 0% is about no effect
# Pf growth 96h = P. falciparum growth inhibition at 96 hour, primary screen for plastid delayed-death inhibitors; 320,000 tested, 6.9% active; AID 504834; P. falciparum luciferase reporter growth, 96 h; Potency, µM (top dose mostly 28.7 µM), for the others: at the highest dose activity change, negative = inhibition, usual class: inhibitors; also: potency is read from the fitted curve at half-maximal effect; % is scaled to controls: 0 for no effect and ±100 for the full control effect
#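 Cell-based qHTS: luciferase-tagged P. falciparum in erythrocytes (2% hematocrit, 0.05% parasitemia final) incubated with compounds for 96 hours, 37 C, 5% CO2; luciferase detection reagent then added and luminescence measured.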
# Numbers without * were called inactive; i = inactive; u = inconclusive; x = no result given; + = active, no number; [ ] = dose if it differs, or a comment. Unless noted, calls follow the shape of the dose curve; as a rule, active = well fitted inhibition curve with a large enough effect; inconclusive = small, poorly fitted or top-dose-only effect, or another doubt; inactive = no such curve, though single readings can be large or run the other way.
SMILES,HCMV antiviral,Pf growth 48h,CHX counter,Shiga toxin inh,Pf growth 96h
Cc1ccc(OCC(=O)Nc2ccc(N3CCN(C(=O)c4ccc(C)cc4)CC3)cc2)cc1,14,-17%,-4,-4,24%
COc1ccccc1CNC(=O)C1CC(c2ccccc2C(F)(F)F)=NO1 (centres undefined),-4,-16%,-2,3,18%
CCOC(=O)c1cc(S(=O)(=O)N2CCN(c3cc(C)ccc3C)CC2)[nH]n1,12,x,x,x,x
CCNC(=S)/N=C(\N)Nc1nc(C)c2cc(C)ccc2n1,116,u,43*,88*,9%
NNC(=S)NCc1cccnc1,-17,10%,-1,-14,30%
CC(=O)c1ccc(N2CCN(S(=O)(=O)c3cc(-c4onc(C)c4C)ccc3C)CC2)cc1,-67*,x,x,x,x
CC(C)(C)OC(=O)N1CCN(C(=O)c2[nH]cnc2C(=O)NCc2ccccc2)CC1,-22,5%,x,x,-36%
O=C(N/N=C/c1ccccc1[N+](=O)[O-])c1ccc2nc[nH]c2c1,50,u,18*,32,u
CC(C)CNC(=O)C1CCN(c2ccc(S(=O)(=O)N3CCOCC3)cc2[N+](=O)[O-])CC1,-25,u,-6,-3,u
COC(=O)C1=CNC=C(C(=O)OC)C1c1ccc(Cl)cc1,81,9.3µM*,-2,-11,1%
CCC(Sc1nc(C)cc(C)n1)C(=O)Nc1nccs1 (centres undefined),22,u,-8,-26,13µM*
COc1ccc2c(C)c(CCC(=O)NCc3ccc(Cl)cc3)c(=O)oc2c1C,-6,x,x,x,x
CCOC(=O)c1sc(=S)n(-c2ccc(Cl)cc2)c1C,-32,5.2µM*,-1,14,u
N/C(=N\OC(=O)c1ccc2ccccc2c1)c1cccc([N+](=O)[O-])c1,26,-24%,39*,+,u
O=C(Nc1ccc2nc(SCC(=O)N3CCCc4ccccc43)sc2c1)c1cccc(Cl)c1,48,x,x,x,x
N=c1c(C(=O)NC2CCCC2)cc2c(=O)n3ccccc3nc2n1C1CCCCC1,-14,u,-6,-11,5%
COc1ccccc1NC(=O)c1ccc(-n2ccnc2)c([N+](=O)[O-])c1,15,u,-1,-6,u
CC(=O)Nc1ccc2oc(-c3cc(F)c(F)cc3Cl)nc2c1,39,86%,32*,181*,u
COc1cccc(C(=O)NN/C(C)=C/C(=O)C(F)(F)C(F)(F)C(F)(F)F)c1,54,0%,25*,66*,43%
CS(=O)(=O)c1ccc(C(=O)NCC2(N3CCOCC3)CCCCC2)cc1,-19,x,x,x,x
O=C(Nc1ccccc1Br)C1CCN(S(=O)(=O)c2cccs2)CC1,-75*,x,x,x,x
Cc1nc(N)c(C#N)c(-c2cccnc2)c1C,-70*,5%,-2,-17,-4%
CCc1nnc(NC(=O)CSc2nnc(COc3ccccc3)n2Cc2ccccc2)s1,-3,9%,9,-2,u
Cc1c(C)n(CCc2ccccc2)c2ncnc(NCCCN(C)C)c12,u,u,18,28*,u
CCOC(=O)C(=O)NCC(c1cccs1)S(=O)(=O)c1ccc(F)cc1 (centres undefined),-9,u,x,x,12µM*
SMILES,HCMV antiviral,Pf growth 48h,CHX counter,Shiga toxin inh,Pf growth 96h
Cc1nc2nc(NC(=O)c3ccco3)nn2c(C)c1Cl,x,117%,9,43*,-18%
CS(=O)(=O)N(Cc1ccccc1)c1ccc(C(=O)Nc2ccc3c(c2)OCO3)cc1,-19,x,-2,33,x
COc1ccc(C2CC(=O)c3cc(-c4nc(-c5cccc([N+](=O)[O-])c5)cs4)c(=O)n(-c4ccc(F)cc4)c3C2)cc1 (centres undefined),2,x,x,x,x
COc1ccc(C(=O)/C=C/c2cn(CC(O)CN3CCc4ccccc43)c3ccccc23)cc1OC (centres undefined),-64*,x,x,x,x
CC(C)(C)c1ccc(-n2ncc3c2CCCC3NC(=O)CCCn2cncn2)cc1 (centres undefined),u,6%,11,-6,-3%
CNC(=O)NC(=O)C(C)Oc1ccccc1F (centres undefined),42,38%,-1,14,55%
N#CC1=C2SC=C(c3ccc(Br)cc3)N2CCCC1=O,-3,155%,44*,118*,244%
CSc1ccc(-c2nc(CSCC(=O)NCCCN3CCOCC3)c(C)o2)cc1,14,x,-2,-3,9.3µM*
O=C1CCc2ccc(NC(=O)C3CC3)cc2N1,100,-11%,-2,-3,6%
Cc1ccc(N(C)C(=O)Cn2ncc3c([nH]c4ccccc43)c2=O)cc1C,27,x,x,x,x
CC(C)C[C@H](NC(=O)c1nc[nH]c1C(=O)N[C@@H](CC(C)C)C(=O)OC(C)(C)C)C(=O)OCc1ccccc1,-101*,u,-1,-4,u
Cc1nc(-c2ccc(NC(=O)C3CCCCC3)cc2)cs1,36,91%,43*,137*,x
NS(=O)(=O)c1ccc(NC(=O)CSc2ccc3ccccc3n2)cc1,-11,x,-3,-4,-21%
COc1ccc(NC(=S)NCc2ccc(Cl)cc2)c(OC)c1,19,u,15*,x,u
O=C(CN1CCC(C(=O)c2ccc(F)cc2)CC1)Nc1ccccc1,u,u,-2,-13,u
Cc1[nH]n(-c2ccccc2)c(=O)c1C=NCC1CCCO1 (centres undefined),-4,21%,23*,49*,-8%
O=c1c2ccccc2ncn1-c1ccc2c(c1)OCCO2,35,254%,32*,65*,-11%
COc1ccc(OC)c2sc(N(Cc3cccnc3)C(=O)c3ccco3)nc12,+,x,x,x,x
O=C(NC(=S)NCCC1=CCCCC1)c1cccnc1,u,u,14*,40*,u
C#CCSc1nsc(SCC#C)c1C#N,-17,u,5,-3,u
S=C=Nc1ccc(N=C=S)cc1,x,-2%,x,x,-3%
O=C(Nc1ccc2c(c1)OCO2)c1csc([C@@H]2C[C@H](O)[C@@H](CO)O2)n1,-9,x,x,x,x
CC(=O)N1CC(C)Sc2ccc(S(=O)(=O)NC(C)c3ccccc3)cc21 (centres undefined),-72*,-3%,-4,-8,13µM*
O=C(NCCN1CCN(C(=O)NC2CCCCC2)CC1)NC1CCCCC1,35,24%,1,14,13µM*
Cn1c(SCC(=O)N2CCCc3ccccc32)nnc1-c1ccccc1,8,u,1,32,u
O=C(Cn1c(=O)c2cccn2c2ccccc21)NCCc1ccc(Cl)cc1,-7,27%,0,2,10µM*

# From PubChem
